From PubChem BioAssay (NCI) come the findings set out here.

Common to all, as to assay: NCI-60 one-dose screen, 48 h (100 = growth as untreated, 0 = no growth, -100 = all killed)
In assay [1] the test system is HCT-15 colon. The following applies: 10 µM unless noted.
Assay [2] has as its system HT29 colon. The following applies: 10 µM unless noted.
In assay [3] the test system is SNB-19 CNS. The conditions noted are these: 10 µM unless noted.
Assay [4] concerns U251 CNS. The following applies: 10 µM unless noted.
Assay [5] has as its system PC-3 prostate. The following applies: 10 µM unless noted.
The subject of assay [6] is SK-MEL-5 melanoma. The conditions noted are these: 10 µM unless noted.
For assay [7], the system named is UACC-62 melanoma. The conditions noted are these: 10 µM unless noted.
The test system of assay [8] is LOX IMVI melanoma. The conditions noted are these: 10 µM unless noted.
The subject of assay [9] is SK-MEL-28 melanoma. The following applies: 10 µM unless noted.
Assay [10] concerns SK-MEL-2 melanoma. The conditions noted are these: 10 µM unless noted.
The test system of assay [11] is EKVX NSCLC. The conditions noted are these: 10 µM unless noted.
For assay [12], the system named is SN12C renal. The following applies: 10 µM unless noted.
Assay [13] has as its system UO-31 renal. The conditions noted are these: 10 µM unless noted.
Assay [14] relates to TK-10 renal. The conditions noted are these: 10 µM unless noted.
Assay [15] has as its system ACHN renal. The conditions noted are these: 10 µM unless noted.
The subject of assay [16] is CAKI-1 renal. The conditions noted are these: 10 µM.
The test system of assay [17] is A498 renal. The conditions noted are these: 10 µM unless noted.
For assay [18], the system named is CCRF-CEM leukemia. The following applies: 10 µM unless noted.
Assay [19] has as its system MOLT-4 leukemia. The following applies: 10 µM unless noted.

Compounds without any hit were thinned out: in the full panel of roughly 83,000, 20% have a hit.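 Step 1: grow cells in 96-well plates. Step 2: add test compound at a single concentration. Step 3: incubate 48 h. Step 4: record percent growth.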 Unmarked numbers belong to inactive results. Active and inactive are the calls of the source. How the source made its calls: active means growth percent below 10; inactive means the rest.

With `Oc1ccc(CSc2nnc(-c3ccc(Br)cc3)o2)c2cccnc12`, the growth in [1] was 10.7%; in assay [2] it was 111%; in assay [3], 20%; in [4], 12.5%; in assay [5], 23%; in [6], 12%. The growth is 27.3% in assay [7]; 20.3% in assay [8]; 32.8% in [9]; 68.1% in assay [10]; 58.9% in assay [11]; 45.2% in [12]. Moreover, the growth in [13] was 7.37% (active); in [14], 60%; in assay [15], 17.8%; in assay [16], 25.6%; in assay [17], 74.5%; in [18], 15.2%. The growth in assay [19] is 24.1%.

Consider `COc1ccc2c(c1)oc1c3[nH]c4ccccc4c3c3c(c21)C(=O)N(O)C3=O`, for which the growth in assay [1] is 50.5%; in [2], 38.3%; in assay [3], 32.6%; in [4], 15.7%; in [5], 45.4%; in assay [6], -22.1% (active). Besides, the growth in assay [7] was 12.4%; in assay [8], -76% (active); in assay [9], 76.3%; in assay [10] it was 70.8%; in assay [11], 92.5%; in assay [12] it was 40.5%. The growth in assay [13] is 22.4%; in assay [14], 119%; in assay [15], 11.5%; in assay [16] it was 19.6%; in [17] it was -1.48% (active); in assay [18] it was 6.73% (active). For the same compound, the growth in assay [19] is -2.02% (active).

On to `O=C(NCCCNc1cc(-c2cn(-c3ccccc3)nc2-c2cccc(O)c2)ccn1)Nc1cccc(C(F)(F)F)c1`, for which the growth in assay [1] was -25.3% (active); in assay [2] it was 9.99% (active); in assay [3], 42.8%; in assay [4], 33.5%; in assay [5] it was 27.1%; in [6], 37.8%. Further, the growth in assay [7] was 19.9%; in [8], 8.34% (active); in assay [9], -12.1% (active); in [10], 58.1%; in assay [11], 45.7%; in [12] it was 56.5%. Moreover, the growth in assay [13] is 23.8%; in assay [14], 88.3%; in assay [15] it was 47.6%; in [16], 36.9%; in assay [17], 18.3%; in assay [18] it was 29.2%. The growth in [19] was 11.6%.

Take `Nc1ccc(-c2nnc(SCc3ccc(O)c4ncccc34)n2-c2ccccc2)cc1`: the growth in [1] was 11.3%; in assay [2] it was 23.8%; in assay [3] it was 12.4%; in assay [4], 8.88% (active); in [5] it was 14.1%; in assay [6], -54.6% (active). Besides, the growth is 11.9% in assay [7]; 14% in assay [8]; 34% in assay [9]; 12.4% in [10]; 30% in [11]; 5.29% (active) in [12]. The growth in assay [13] is 4.44% (active); in [14], 25.3%; in assay [15], 12.4%; in assay [16], 12.9%; in [17] it was 15.8%; in [18], 20.7%. Moreover, the growth in [19] was 29.5%.

In the case of `Nc1c(C(=O)c2ccccc2)sc2nc(-c3cnccn3)cc(-c3cccs3)c12`, the growth is 106% in assay [1]; 107% in [2]; 96.5% in assay [3]; 104% in assay [4]; 100% in assay [5]; 103% in [6]. Also, the growth in assay [7] is 87.1%; in assay [8], 101%; in [9], 106%; in assay [10], 111%; in [11], 95.6%; in assay [12] it was 95.2%. Also, the growth in [13] was 88.4%; in [14] it was 106%; in [15], 98.3%; in [16], 89.9%; in assay [17] it was 106%; in assay [18], 100%. Moreover, the growth in [19] is 105%.

Turning to `CC(=O)Nc1cccc(-n2cnc3cc(-c4ccc(O)cc4)ccc32)c1`, the growth is 24.8% in assay [1]; 28.2% in [2]; 33.4% in assay [3]; 23.1% in [4]; 35.7% in assay [5]; 28.3% in assay [6]. Besides, the growth in [7] was 36.5%; in [8], 36.6%; in assay [9], 78%; in assay [10], 29.2%; in assay [11], 56.6%; in assay [12] it was 38.1%. In addition, the growth in assay [13] is 28.1%; in assay [14] it was 72.6%; in assay [15], 33%; in assay [16], 23.3%; in assay [17], -32.6% (active); in assay [18], 23.6%. For the same compound, in assay [19], the growth is 21.5%.

Turning to `O=C1[C@H]2Cc3c([nH]c4ccccc34)[C@@H](c3ccc(Cl)cc3)N2C(=O)CN1C1CCN(Cc2c(Cl)cccc2Cl)CC1`, the growth is 54.5% in assay [1]; 81.8% in assay [2]; 94.2% in assay [3]; 91.2% in assay [4]; 70.8% in assay [5]; 90.1% in assay [6]. Further, the growth in [7] was 81.8%; in [8], -89% (active); in assay [9], 103%; in [10], 102%; in [11], 78.6%; in assay [12], 81.3%. Further, the growth in [13] is 2.51% (active); in [14] it was 107%; in assay [15], -33.8% (active); in assay [16], 54.6%; in assay [17] it was 111%; in assay [19] it was 97.3%.

In the case of `CC(=O)NC(C)(C)C(=O)N[C@@H](C)C(=O)NC(C)(C)C(=O)N[C@@H](C)C(=O)NC(C)(C)C(=O)N[C@@H](C)C(=O)N[C@@H](CCC(N)=O)C(=O)NC(C)(C)C(=O)N[C@H](C(=O)NC(C)(C)C(=O)NCC(=O)N[C@@H](CC(C)C)C(=O)NC(C)(C)C(=O)N1CCC[C@H]1C(=O)N[C@H](C(=O)NC(C)(C)C(=O)NC(C)(C)C(=O)N[C@@H](CCC(N)=O)C(=O)N[C@@H](CCC(N)=O)C(=O)N[C@H](CO)CC1CCCCC1)C(C)C)C(C)C`, the growth was 79.2% [5 µM] in assay [1]; 14.1% [5 µM] in assay [2]; 43.8% [5 µM] in assay [3]; 38.5% [5 µM] in assay [4]; 29.8% [5 µM] in assay [5]; -33.6% [5 µM] (active) in assay [6]. The growth in assay [7] was 2.45% [5 µM] (active); in [8] it was 27.1% [5 µM]; in assay [9] it was -17.1% [5 µM] (active); in assay [10], 5.52% [5 µM] (active); in [11] it was 52% [5 µM]; in assay [12], 21.2% [5 µM]. Further, the growth in assay [13] was 53.1% [5 µM]; in [14], 38.8% [5 µM]; in assay [15], 72.2% [5 µM]; in [17], 52.3% [5 µM]; in assay [18], 55.6% [5 µM]; in [19] it was 55.1% [5 µM].
